# Measured values reported in PubChem BioAssay (NCI).
# Where “and” joins values, the source holds several entries; their conditions need not be identical. Equal values may be shown once. This is part of a sample that, as a whole, favours compounds with a hit. Of some 83,000 tested, about 20% had one in any assay.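 How to read the values: 0–100, growth inhibition (40 = 60% inhibited); 0, no net growth; -100 to 0, cell death (-40 = 40% of starting cells died; -100 = all dead).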 Unmarked numbers belong to inactive results. Calls of active or inactive are those of the source. Rule for the calls: active = growth percent below 10; inactive = the rest.
# Tested on: HL-60(TB) leukemia
# Assay: NCI-60 one-dose screen, 48 h (100 = growth as untreated, 0 = no growth, -100 = all killed)
# Details: 10 µM unless noted
row,Compound,growth
1,O=C(COc1ccc(NC(=O)Nc2ccc(Cl)c(Cl)c2)cc1)N=Nc1c(O)[nH]c2ccc(Cl)cc12,-23% (active)
2,COc1ccc2c(c1)c(-c1cc(N)n3nc(-c4c[nH]c5ccccc45)cc3n1)cn2C,-32.4% (active)
3,CCN(CC)C(=O)N/C(N)=N/c1nc2ccccc2s1,52.1%
4,COc1cc(C2CC(c3cc(OC)c(OC)c(OC)c3)=Nc3c(N)nc(N)nc3N2)ccc1Oc1nc(Nc2ccc(F)cc2)nc(N(C)C)n1 (centres undefined),8.45% (active)
5,C=CCSc1nnc(-c2c(C)nc3sccn23)o1,119%
6,COc1ccc(NC(=O)CSc2nnc(-c3ccc(-c4nc5ccccc5[nH]4)cc3)o2)cc1,43.5%
7,N/N=C(\N)c1c(N)nc(=S)[nH]c1-c1ccc(Cl)cc1Cl,89.1%
8,CC12CC[C@@H]3[C@]4(C)COC(c5cn[nH]c5-c5ccc(Cl)cc5)O[C@@H]4CC[C@@]3(C)[C@@H]1CC(C1=CCOC1=O)O2 (some centres undefined),3.37% (active)
9,Cn1cc(-c2cc(N)n3nc(-c4c[nH]c5ccc(F)cc45)cc3n2)c2cc(Br)cnc21,33.2%
10,O=C1CCC(N2Cc3cc(NC(=O)COc4ccccc4)ccc3C2=O)C(=O)N1 (centres undefined),6.3% (active)
11,COc1ccc(OC)c(-n2cc(C#N)c(N)c2C(=O)c2ccc(Cl)cc2Cl)c1,2.46% (active)
12,O=C(CSc1nc2ccccc2c(=O)n1-c1ccc(Cl)cc1)Nc1ccc(-c2nc3ccc([N+](=O)[O-])cc3[nH]2)cc1,85.7%
13,CC1=NN(C2=NC(=O)C(CC(=O)Nc3ccccc3C(F)(F)F)S2)C(c2ccc(N(C)C)cc2)C1 (centres undefined),10.7%
14,CCOC(=O)COc1c(OC)c(OC)cc2oc(-c3cccc(C(=O)Nc4ccc(Cl)cc4)c3)cc(=O)c12,97.6%
15,O=C(O)c1ccc(-c2ccc(/C=N/NC(=O)c3[nH]c4ccc(Br)cc4c3-c3ccccc3)o2)cc1,-18.5% (active)
16,CN(C)c1nc(NCCNS(=O)(=O)c2ccc(C(=O)/C=C/c3ccc(Cl)cc3)cc2)nc(Nc2ccc(F)cc2)n1,-42.7% (active)
17,CCC(=O)c1c2c(c3ccc4c5ccccc5ccc4n13)C(=O)c1ccccc1C2=O,90.1%
18,COc1ccc(CCN2C(=O)/C(=C/c3csc(C#N)n3)SC2=S)cc1OC,-18% (active)
19,CC(C)(C)Nc1nc2cc(Cl)c(Cl)cc2nc1S(C)(=O)=O,36.8%
20,O=C(CN1CCN(c2ncnc3c2cnn3-c2ccccc2)CC1)Nc1ccc(Br)cc1,64.3%

row,Compound,growth
1,COc1ccc(C(=O)/C=C/c2ccc(OCc3ccccc3)c(OC)c2)cc1OC,5.55% (active)
2,O=C(c1ccc(Cl)cc1)C1[C@H](c2ccccc2Br)[C@@H](c2ccccc2)NC12C(=O)Nc1ccc(Cl)cc12 (some centres undefined),32%
3,COc1cc(C=O)ccc1OC(=O)c1cc(-c2ccc(C)cc2)n(-c2ccc(S(C)(=O)=O)cc2)n1,83.4%
4,Cc1ccc(C(SCCNCc2cc(N(C)C)ccn2)(c2ccccc2)c2ccccc2)cc1,-40.9% (active)
5,CC(=O)Nc1ccc(-n2cnc3cc(-c4ccc(O)cc4)ccc32)cc1C,26.6%
6,O=C1CCC(N2Cc3cc(CC(=O)Nc4ccc(N5CCCCC5)cc4)ccc3C2=O)C(=O)N1 (centres undefined),-0.226% (active)
7,O=C(/C=C/c1ccc(-c2ccccc2)cc1)c1nc2ccccc2n1Cc1ccc(Br)cc1,35.3%
8,Cc1cccc2cc(-c3cc(-c4ccccc4)nc(=O)[nH]3)c(Cl)nc12,55.3%
9,Cc1ccc2nc(SCc3ccccc3F)n(-c3ccccc3)c(=O)c2c1,104%
10,COc1cc2c(c(OC)c1OC)C(=O)CC(c1cccc(NC(=O)c3cc(NC(=O)[C@H](C)N)ccc3Cl)c1)O2 (some centres undefined),2.28% (active)
11,COC(=O)c1cc(C(C)=O)n2c3ccccc3c3ccccc3c12,101%
12,O=C(/C=C/Nc1ccccc1)c1ccc2c(c1)Nc1ccccc1S2,90.9%
13,CCCCCCCCc1ccc(C(=O)Nc2cccc(O)c2)cc1,56.5%
14,CSc1ccc(OCc2nc3ccccc3n2-c2cccc(NS(C)(=O)=O)c2)cc1,115% and 105%
15,Cc1ccc(-c2nc(Nc3ccccc3C(=O)O)c3ccccc3n2)cc1,17.8%
16,Nc1nc(-c2ccccc2)c(N=Nc2ccc([N+](=O)[O-])cc2Cl)s1,98.1%
17,O=C(NN1C(=O)/C(=C/C=C/c2ccc([N+](=O)[O-])o2)SC1=S)c1ccc(Cl)cc1,-7.52% (active)
18,COc1ccc2c(c1)N=C(C(=O)O)/C2=C/c1sc(Nc2ccc(O)cc2)nc1O,85.8%
19,COc1ccc(C(=O)c2cc(C(C)=O)c3c(C)cc(C)cn23)cc1,78%
